PubChem BioAssay (Tox21)
A number with no mark means an inactive call. Calls come from the whole dose curve; as a rule, active = well fitted curve in the direction sought with a large enough effect in the repeat runs; inconclusive = weak or mixed curves; inactive = flat fitted curve, though single readings scatter.

assay: qHTS assay to test for compound auto fluorescence at 535 nm (green) in HEK293 cell free culture (AID 720682); conditions: cell-free medium, green autofluorescence 485/535 nm, stronger effect = higher value; series mostly up to 91.3 µM; activity change: at the top concentration
How it was run: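 Measurement is a direct plate read of green fluorescence (485 nm in, 535 nm out) after compound addition to serum-supplemented DMEM lacking cells, with fluorescein used to express intensities.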
% is set by controls: 0 for no effect and ±100 for the full control effect.

| Compound | activity change |
| --- | --- |
| CCCc1nn(C)c2c(=O)[nH]c(-c3cc(S(=O)(=O)N4CCN(C)CC4)ccc3OCC)nc12 | -0.0324% [at 46 µM] |
| CO[C@@]1(NC(=O)CSC[C@@H](N)C(=O)O)C(=O)N2C(C(=O)O)=C(CSc3nnnn3C)CS[C@@H]21 | -0.0452% [at 46 µM] |
| CN(C)CCN(C)CCN(C)C | 0.0161% |
| Cc1ccc(C(=O)Nc2ccc(S(=O)(=O)O)c3cc(S(=O)(=O)O)cc(S(=O)(=O)O)c23)cc1NC(=O)c1cccc(NC(=O)Nc2cccc(C(=O)Nc3cc(C(=O)Nc4ccc(S(=O)(=O)O)c5cc(S(=O)(=O)O)cc(S(=O)(=O)O)c45)ccc3C)c2)c1 | 0.0173% [at 46 µM] |
| C=C(C)C(=O)OCCOCCOCCOCCOC(=O)C(=C)C | -0.0904% |
| OCCCCCO | 0.0927% [at 95.7 µM] |
| CO[Si](C)(OC)c1ccccc1 | -0.0317% |
| CC1=NS(=O)(=O)c2cc(Cl)ccc2N1 | -0.0171% [at 46 µM] |
| CCOC(=O)CCC(=O)OCC | -0.0078% |
| CCCC(C)C(=O)OCC (centres undefined) | 0.0101% |
| CCCCS(=O)(=O)N[C@@H](Cc1ccc(OCCCCC2CCNCC2)cc1)C(=O)O | 0.0494% [at 46 µM] |
| c1coc(CNc2ncnc3nc[nH]c23)c1 | -0.0271% |
| CCOC(=O)COc1cc(-n2ncc(C(F)(F)F)c(C)c2=O)c(F)cc1Cl | 0% |
| CC(C)CCCO | -0.0249% |
| CC(=O)N1C[C@H](O)C[C@H]1C(=O)O | 0.0378% [at 46 µM] |
| O=S(=O)(O)c1cccc2c(S(=O)(=O)O)cccc12 | 0.0046% |
| C=CN1CCCCCC1=O | 0.0612% |
| C[N+]1(C)[C@@H]2CC(OC(=O)[C@H](CO)c3ccccc3)C[C@H]1[C@@H]1O[C@@H]12 (some centres undefined) | -0.0523% [at 46 µM] |
| CC(C)C[C@@H](N)C(=O)O | -0.0417% [at 46 µM] |
